Compounds with a hit are over-represented: about 1.7% of the library has one in this group of screens.
ABCB6 inh 2: ABCB6 transporter inhibitors, primary screen, K562-ABCB6 cells, flow cytometry, MLPCN library | K562-ABCB6 porphyrin accumulation, 1 h; stronger effect = lower value | 360,000 compounds, 0.19% hits | fluorescence ratio to DMSO, % at 10 µM | AID 602162, 2011 | ATP-binding cassette sub-family B member 6 (Homo sapiens), Q9NP58;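 active = fluorescence ratio to DMSO below 75%, the collection mean minus 3 SD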;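 note: signal is porphyrin accumulated inside mitochondria; lower ratio means ABCB6 inhibition with less porphyrin fluorescence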
Myeloid diff 2: induction of myeloid progenitor differentiation, primary screen, cell-based, flow cytometry, MLPCN library | ER-HoxA9 myeloid progenitors, lysozyme-GFP differentiation | calls only at 10 µM | 360,000 compounds, 1% hits | AID 624256, 2012;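 active = normalized GFP-positive differentiation at or above the plate's own cutoff, the solvent-only control mean plus 3 SD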;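 note: cells exposed to compound for four days before flow analysis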
TLR9-MyD88 block: inhibitors of TLR9-MyD88 association in cells, primary screen, cell-based, CHO, BLA complementation, fluorescence; Toll-like receptor 9 (Homo sapiens) + Myeloid differentiation primary response protein …; CCF4 FRET ratio; inhibition, % at 4.98 µM; 340,000 compounds, 0.21% hits;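 active = inhibition above the mean over all tested compounds plus 3 SD, cut at about 21% in these data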
NOD2 RIPK2 PPI: NOD2-RIPK2 binding disruptors in cells, primary screen, fluorescence, CHO cells, BLA complementation | Receptor-interacting serine/threonine-protein kinase 2 (Homo sapiens), O43353 | 360,000 compounds, 0.38% hits | inhibition, % at 4.98 µM | CCF4 ratio; in the data active = inhibition above about 21%
TLR4-MyD88 BLA: inhibitors of TLR4-MyD88 association in cells, primary screen, cell-based, HeLa CL3-4, BLA complementation, FRET ratio; Toll-like receptor 4 (Homo sapiens) + Myeloid differentiation primary response protein …; HeLa CL3-4 TLR4/MyD88 BLA complementation; inhibition, % at 8.4 µM; 200,000 compounds, 0.18% hits; AID 861, 2007; in the data active = inhibition above about 25%
Myeloid diff CP1: inducers of myeloid progenitor differentiation, confirmation, cell-based, GFP/Mac1 flow cytometry, cherry pick 01 | ER-HoxA9 myeloid progenitors, GFP/Mac1 double-positive flow | shares compounds with Myeloid diff 2 | calls only | 2,300 compounds, 2% hits;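 active = share of green or green-and-red cells above 9 and 9% in run 1 or 4 and 3% in run 2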
GFP autofluor: compound fluorescence in myeloid differentiation counter-screen; AID 651707; 2,300 compounds, 7.4% hits; ER-HoxA9 myeloid progenitors, no estrogen, GFP autofluorescence flow cytometry; vehicle wells 0%, positive control 100%; shares compounds with Myeloid diff 2; fluorescence response, % (test concentration not listed);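 active = over 5% cells positive for green fluorescent reporter, or over 2% positive for both it and APC stain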
Calls only; n = inactive; x = not tested or not shown; + = active, no number.

SMILES | ABCB6 inh 2 | Myeloid diff 2 | TLR9-MyD88 block | NOD2 RIPK2 PPI | TLR4-MyD88 BLA | Myeloid diff CP1 | GFP autofluor
NC(=O)c1c(/N=C/c2cccnc2)sc2c1CCCC2 | n | n | x | n | x | x | x
CCOCCCNC(=O)Cn1cnc2c(cnn2-c2ccc(C)c(C)c2)c1=O | n | n | n | n | x | x | x
C/C(CC(=O)Nc1ccc2ccccc2c1)=N\NC(=O)c1ccc(O)c(O)c1 | n | n | n | n | x | x | x
Nc1ncnc2c1ncn2[C@@H]1O[C@H](CNS(=O)(=O)C2CC2)[C@@H](O)[C@H]1O | n | n | n | n | x | x | x
CC(C(=O)N1CCc2ccccc21)N1CCN(c2cccc(C(F)(F)F)c2)CC1 (centres undefined) | n | + | n | n | x | n | n
COc1cc(/C=C2\SC(=O)NC2=O)ccc1Oc1ccc([N+](=O)[O-])cn1 | n | n | n | n | x | x | x
O=C(CCNS(=O)(=O)c1ccc2c(c1)CCC(=O)N2)NCc1ccc2c(c1)OCO2 | n | n | n | n | n | n | n
COc1cc(CN2CCC(n3nccc3NC(=O)c3ccc4c(c3)OCO4)CC2)ccc1O | n | n | n | n | x | x | x
CCc1cc(=O)oc2cc(OC(=O)CN3C(=O)NC4(CCCC4)C3=O)ccc12 | n | n | n | n | x | x | x
Cc1cccc(C(=O)NCC(=O)N2CCN(c3ccccn3)CC2)c1 | n | n | n | n | x | x | x
CCOC(=O)c1cc(C#N)c(SC)nc1C | n | n | n | n | x | x | x
CN(C)S(=O)(=O)c1cccc(-c2nnc(SCc3ccc4c(c3)OCCO4)o2)c1 | n | n | n | n | n | x | x
Cc1ccc(-n2ncc(-c3nnc(SCC(=O)NC4CCCC4)o3)c2N)cc1C | n | n | n | n | n | n | n
Cc1ccc(CNC(=O)CN(C)S(=O)(=O)c2ccc(F)cc2)cc1 | n | n | n | n | x | x | x
CCOc1ccc(CCNC(=O)COC(=O)c2ccc(C)c([N+](=O)[O-])c2)cc1OCC | n | n | n | n | x | x | x
CCN(CC)S(=O)(=O)c1ccc2oc(SCC(=O)Nc3cc(C)on3)nc2c1 | n | + | n | n | x | n | n
COC(=O)c1ccc(OCC(=O)c2ccccc2OC)cc1 | n | n | n | n | n | x | x
COc1ccc(/C=C/c2ccc3c(Br)ccc(O)c3n2)cc1 | n | n | n | n | x | x | x
NNC(=O)c1ccc(CSc2nc3ccccc3[nH]2)cc1 | n | n | n | n | n | n | n
CCN(CC)S(=O)(=O)c1cc(OCC(N)=O)c(C)cc1Cl | n | n | n | n | n | n | n
CCOc1cc(N2CCOCC2)c(OCC)cc1NC(=O)COC(=O)c1ccc(Cl)nc1 | n | n | n | n | x | x | x
CN1CCN(S(=O)(=O)c2cccc(C(=O)Nc3ccccc3N3CCCCC3)c2)CC1 | n | n | n | n | x | n | n
O=C(Cn1nnc(-c2ccccc2)n1)Nc1ccccc1N1CCOCC1 | n | n | n | n | n | x | x
CCOC(=O)c1ccc(N=c2sc(C(=O)OC)cc(=O)n2C2CC2)cc1 | n | n | n | n | n | n | n
Cc1ccc2cccc(NC(=S)NC(=O)c3ccccc3)c2n1 | n | n | n | n | n | n | n
O=C(NCc1ccccn1)[C@@H]1CCCN1C(=O)[C@@H]1CCCN1C(=O)c1cccc(Cl)c1 | n | n | x | n | x | n | n

Screening data: PubChem, several laboratories
